Test results taken from PubChem BioAssay AID1159580 (chemical genetic matrix, 2015).
The campaign covered roughly 5,500 compounds. About 2,000 (36%) were called active. About 18% were inconclusive and are not listed. Rule as the data show it: active = normalized growth mostly below about 0.91 (no sharp cut-off); inconclusive = no clear call, values can overlap the other calls; inactive = mostly above about 0.92. The list shows a part of the results.

Test: chemical genetic growth profiling, strain panel (AID 1159580);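 also: tested at 20 µM; growth read once vehicle control cultures reached saturation at 30 °C; 1 = growth at the plate median or of vehicle wells; lower values mean less growth of the strain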
Settings: S. cerevisiae deletion strains, growth OD

Measured: normalized growth

C/C=C(/C)C(=O)OC1CCC2(C)C3CCC4C5(O)CC(O)C6(O)C(CN7CC(C)CCC7C6(C)O)C5(O)CC42OC13O (configuration not stated)
inactive: locus YAL021C, strain ccr4, stronger effect = lower value 0.955 | locus YAL026C, strain drs2, stronger effect = lower value 0.954 | locus YAL030W, strain snc1, stronger effect = lower value 1.01 | locus YBL061C, strain skt5, stronger effect = lower value 1.01 | locus YBR009C, strain hhf1, stronger effect = lower value 0.951 | locus YBR023C, strain chs3, stronger effect = lower value 0.992 | locus YBR171W, strain sec66, stronger effect = lower value 0.968 | locus YBR229C, strain ROT2, stronger effect = lower value 0.97 | locus YBR231C, strain swc5, stronger effect = lower value 0.991 | locus YBR279W, strain paf1, stronger effect = lower value 0.99 | locus YCL011C, strain gbp2, stronger effect = lower value 0.993 | locus YCL016C, strain dcc1, stronger effect = lower value 1.01 | locus YCL029C, strain bik1, stronger effect = lower value 0.979 | locus YCL069W, strain vba3, stronger effect = lower value 0.971 | locus YCR088W, strain abp1, stronger effect = lower value 0.993 | locus YDL005C, strain med2, stronger effect = lower value 1.01 | locus YDL035C, strain GPR1, stronger effect = lower value 0.922 | locus YDL040C, strain nat1, stronger effect = lower value 0.994 | locus YDL074C, strain BRE1, stronger effect = lower value 0.844 | locus YDL101C, strain DUN1, stronger effect = lower value 0.95 | locus YDL185W, strain tfp1, stronger effect = lower value 0.994 | locus YDL192W, strain arf1, stronger effect = lower value 0.96 | locus YDR001C, strain nth1, stronger effect = lower value 0.995 | locus YDR069C, strain doa4, stronger effect = lower value 1.01 | locus YDR101C, strain arx1, stronger effect = lower value 0.955 | locus YDR137W, strain rgp1, stronger effect = lower value 0.857 | locus YDR150W, strain NUM1, stronger effect = lower value 0.986 | locus YDR159W, strain sac3, stronger effect = lower value 0.974 | locus YDR162C, strain NBP2, stronger effect = lower value 0.942 | locus YDR195W, strain ref2 1.04 | locus YDR297W, strain sur2, stronger effect = lower value 0.982 | locus YDR318W, strain mcm21, stronger effect = lower value 0.964 | locus YDR334W, strain swr1, stronger effect = lower value 0.977 | locus YDR335W, strain msn5, stronger effect = lower value 0.999 | locus YDR388W, stronger effect = lower value 0.953 | locus YDR392W, strain spt3, stronger effect = lower value 0.95 | locus YDR502C, strain sam2, stronger effect = lower value 0.937 | locus YEL003W, strain gim4, stronger effect = lower value 0.993 | locus YEL037C, strain rad23, stronger effect = lower value 0.984 | locus YEL061C, strain CIN8 (second series), stronger effect = lower value 0.981 | locus YEL061C, strain CIN8, stronger effect = lower value 0.961 | locus YER015W, strain faa2, stronger effect = lower value 0.999 | locus YER016W, strain bim1, stronger effect = lower value 1.07 | locus YER110C, stronger effect = lower value 0.963 | locus YER111C, strain swi4, stronger effect = lower value 0.995 | locus YER155C, strain BEM2 (second series), stronger effect = lower value 0.969 | locus YER155C, strain BEM2, stronger effect = lower value 0.966 | locus YFR010W, strain ubp6, stronger effect = lower value 0.969 | locus YGL078C, strain dbp3, stronger effect = lower value 0.989 | locus YGL086W, strain mad1, stronger effect = lower value 0.953 | locus YGL167C, strain pmr1, stronger effect = lower value 0.996 | locus YGL173C, strain kem1, stronger effect = lower value 0.998 | locus YGL227W, strain vid30, stronger effect = lower value 1 | locus YGL240W, strain doc1, stronger effect = lower value 0.988 | locus YGL248W, strain PDE1, stronger effect = lower value 0.928 | locus YGL253W, strain hxk2, stronger effect = lower value 1 | locus YGR135W, strain pre9, stronger effect = lower value 0.928 | locus YGR252W, strain gcn5, stronger effect = lower value 0.789 | locus YHR013C, strain ard1, stronger effect = lower value 0.995 | locus YHR027C, strain rpn1, stronger effect = lower value 1 | locus YHR030C, strain SLT2, stronger effect = lower value 0.982 | locus YHR079C, strain IRE1 (second series), stronger effect = lower value 0.972 | locus YHR094C, strain hxt1, stronger effect = lower value 0.971 | locus YHR129C, strain ARP1, stronger effect = lower value 0.955 | locus YHR142W, strain chs7, stronger effect = lower value 0.974 | locus YHR200W, strain rpn10, stronger effect = lower value 0.973 | locus YIL066C, strain RNR3, stronger effect = lower value 0.885 | locus YIL073C, strain SPO22, stronger effect = lower value 0.924 | locus YIL125W, strain kgd1, stronger effect = lower value 0.976 | locus YIR030C, strain dcg1, stronger effect = lower value 0.978 | locus YJL092W, strain hpr5, stronger effect = lower value 1 | locus YJL095W, strain BCK1 (second series), stronger effect = lower value 1 | locus YJL095W, strain BCK1, stronger effect = lower value 0.891 | locus YJL115W, strain asf1, stronger effect = lower value 0.985 | locus YJL129C, strain trk1, stronger effect = lower value 1 | locus YJL134W, strain LCB3, stronger effect = lower value 0.983 | locus YJL154C, strain vps35, stronger effect = lower value 0.989 | locus YJL164C, strain tpk1, stronger effect = lower value 0.996 | locus YJL166W, strain qcr8, stronger effect = lower value 0.994 | locus YJL168C, strain set2, stronger effect = lower value 0.976 | locus YJL187C, strain SWE1 (second series), stronger effect = lower value 0.943 | locus YKL009W, strain mrt4, stronger effect = lower value 0.987 | locus YKL068W, stronger effect = lower value 0.961 | locus YKL085W, strain MDH1 (second series), stronger effect = lower value 0.948 | locus YKL085W, strain MDH1, stronger effect = lower value 0.948 | locus YKL160W, strain elf1, stronger effect = lower value 1.02 | locus YKL190W, strain CNB1, stronger effect = lower value 0.979 | locus YKR026C, strain gcn3, stronger effect = lower value 0.988 | locus YKR091W, strain srl3, stronger effect = lower value 1.01 | locus YLL001W, strain dnm1, stronger effect = lower value 0.985 | locus YLL026W, stronger effect = lower value 1 | locus YLL041C, strain sdh2, stronger effect = lower value 0.991 | locus YLR027C, strain aat2, stronger effect = lower value 1 | locus YLR039C, strain RIC1, stronger effect = lower value 0.889 | locus YLR058C, strain SHM2, stronger effect = lower value 0.949 | locus YLR102C, strain apc9, stronger effect = lower value 0.972 | locus YLR221C, strain rsa3, stronger effect = lower value 0.968 | locus YLR258W, strain gsy2, stronger effect = lower value 0.998 | locus YLR262C, strain YPT6, stronger effect = lower value 1 | locus YLR268W, strain sec22, stronger effect = lower value 0.938 | locus YLR320W, strain mms22, stronger effect = lower value 0.959 | locus YLR342W, strain FKS1, stronger effect = lower value 1 | locus YLR357W, strain rsc2, stronger effect = lower value 1.02 | locus YLR370C, strain arc18, stronger effect = lower value 0.994 | locus YLR371W, strain rom2, stronger effect = lower value 0.985 | locus YLR384C, strain iki3, stronger effect = lower value 0.991 | locus YML016C, strain PPZ1, stronger effect = lower value 0.969 | locus YML032C, strain rad52, stronger effect = lower value 0.935 | locus YML120C, strain ndi1, stronger effect = lower value 0.997 | locus YML124C, strain tub3, stronger effect = lower value 0.97 | locus YMR058W, strain fet3, stronger effect = lower value 0.993 | locus YMR078C, strain ctf18, stronger effect = lower value 0.968 | locus YMR125W, strain sto1, stronger effect = lower value 0.991 | locus YMR129W, stronger effect = lower value 1 | locus YMR205C, strain PFK2, stronger effect = lower value 0.986 | locus YMR223W, strain ubp8, stronger effect = lower value 0.957 | locus YMR231W, strain pep5, stronger effect = lower value 1 | locus YMR263W, strain SAP30, stronger effect = lower value 0.943 | locus YMR307W, strain GAS1, stronger effect = lower value 0.626 | locus YNL067W, strain RPL9B, stronger effect = lower value 0.962 | locus YNL071W, strain lat1, stronger effect = lower value 0.98 | locus YNL209W, strain ssb2, stronger effect = lower value 0.997 | locus YNL233W, strain BNI4, stronger effect = lower value 0.908 | locus YNL248C, strain rpa49, stronger effect = lower value 0.973 | locus YNL250W, strain rad50, stronger effect = lower value 0.992 | locus YNL271C, strain bni1, stronger effect = lower value 0.996 | locus YNL298W, strain CLA4, stronger effect = lower value 0.967 | locus YNL322C, strain KRE1 (second series), stronger effect = lower value 1.03 | locus YNL322C, strain KRE1, stronger effect = lower value 0.947 | locus YNR049C, strain mso1, stronger effect = lower value 1.02 | locus YNR052C, strain pop2, stronger effect = lower value 1.02 | locus YOL006C, strain TOP1, stronger effect = lower value 0.627 | locus YOL012C, strain htz1 0.727 | locus YOL147C, strain pex11, stronger effect = lower value 0.96 | locus YOR001W, strain rrp6, stronger effect = lower value 0.937 | locus YOR061W, strain CKA2, stronger effect = lower value 0.975 | locus YOR069W, strain VPS5, stronger effect = lower value 0.981 | locus YOR070C, strain gyp1, stronger effect = lower value 0.987 | locus YOR080W, strain dia2, stronger effect = lower value 1 | locus YOR083W, strain WHI5, stronger effect = lower value 1.03 | locus YOR106W, strain vam3, stronger effect = lower value 1.02 | locus YOR136W, strain idh2, stronger effect = lower value 0.979 | locus YOR144C, strain elg1, stronger effect = lower value 0.963 | locus YOR265W, strain rbl2, stronger effect = lower value 0.984 | locus YOR270C, strain vph1, stronger effect = lower value 0.94 | locus YOR290C, strain snf2, stronger effect = lower value 1.03 | locus YOR316C, strain cot1, stronger effect = lower value 0.969 | locus YPL051W, strain arl3, stronger effect = lower value 1.02 | locus YPL055C, strain LGE1, stronger effect = lower value 0.877 | locus YPL078C, strain atp4, stronger effect = lower value 1.01 | locus YPL106C, strain sse1, stronger effect = lower value 1.01 | locus YPL240C, strain hsp82, stronger effect = lower value 0.988 | locus YPR119W, strain clb2, stronger effect = lower value 0.969 | locus YPR141C, strain kar3, stronger effect = lower value 0.978 | locus YPR163C, strain tif3, stronger effect = lower value 0.964 | locus YPR167C, strain met16, stronger effect = lower value 0.967 | strain wtn01, stronger effect = lower value 0.949
active: locus YBR021W, strain FUR4, stronger effect = lower value 0.747 | locus YER167W, strain BCK2, stronger effect = lower value 0.852 | locus YJR043C, strain POL32, stronger effect = lower value 0.845 | locus YKR001C, strain vps1, stronger effect = lower value 0.821 | locus YLR262C, strain YPT6 (second series), stronger effect = lower value 0.82 | locus YLR330W, strain CHS5, stronger effect = lower value 0.902 | locus YLR342W, strain FKS1 (second series), stronger effect = lower value 0.715 | locus YLR418C, strain cdc73, stronger effect = lower value 0.705 | locus YNL307C, strain MCK1, stronger effect = lower value 0.83 | locus YOR184W, strain ser1, stronger effect = lower value 0.815
